High-throughput results (PubChem BioAssay)
Rows were chosen to be rich in hits. Some 10% of all compounds tested hit in one or more screens of this group.
Mm-Cpn inhibitor: M. maripaludis TRiC chaperonin inhibition; 330,000 compounds, 0.031% hits; Potency, µM (titrated, usually from 76.9 µM), inactives show top-dose activity, negative = inhibition, actives largely listed as inhibitors; purified Mm-Cpn ATPase, ADP Transcreener TR-FRET; further: potency means the concentration at half of the fitted maximal effect; nearly all actives have a fitted effect of over 80% in size
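Purified archaeal Mm-CPN (25nM final) preincubated 10 min at 37degC with compound, then 10uM ATP for 30 min at 37degC; ADP measured by HTRF Transcreener TR-FRET; buffer 30 mM TRIS pH 7.4, 100mM KCl, 5mM MgCl2, 1mM DTT.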
PLK1 PBD block: PLK1 (human) polo-box domain binding inhibition; Potency, µM, without a hit: max response, negative = inhibition, usual class: inhibitors; 360,000 compounds, 2.8% hits; P53350; Plk1 PBD binding of FITC phosphopeptide, fluorescence polarization; AID 720504; further: potency means the concentration at half of the fitted maximal effect; series mostly up to about 57 µM; nearly all actives have a fitted effect of over 65% in size
Target sequence (P53350 whole entry, looked up, the tested form may be a part): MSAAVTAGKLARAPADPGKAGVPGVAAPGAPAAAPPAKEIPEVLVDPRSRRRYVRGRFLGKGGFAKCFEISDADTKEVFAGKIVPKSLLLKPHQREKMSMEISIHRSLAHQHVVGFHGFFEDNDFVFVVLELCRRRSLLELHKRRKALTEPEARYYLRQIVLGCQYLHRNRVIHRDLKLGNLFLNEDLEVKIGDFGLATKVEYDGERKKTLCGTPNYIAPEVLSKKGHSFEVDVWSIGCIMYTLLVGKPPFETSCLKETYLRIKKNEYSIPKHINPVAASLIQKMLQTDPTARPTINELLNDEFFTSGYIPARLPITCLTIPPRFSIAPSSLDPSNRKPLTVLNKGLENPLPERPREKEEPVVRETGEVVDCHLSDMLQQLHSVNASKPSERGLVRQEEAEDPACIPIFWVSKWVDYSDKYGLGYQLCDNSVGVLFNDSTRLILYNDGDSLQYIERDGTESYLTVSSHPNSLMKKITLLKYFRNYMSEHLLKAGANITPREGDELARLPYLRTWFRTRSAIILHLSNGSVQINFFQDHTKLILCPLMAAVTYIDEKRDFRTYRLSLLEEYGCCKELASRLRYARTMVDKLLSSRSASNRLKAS
Sfp PPTase inh: Sfp phosphopantetheinyl transferase inhibition; Biochemical Sfp PPTase activity, qHTS; AID 1490; Q9F4F7; Potency, µM, inactives show largest response in the series, negative = inhibition, usual class: inhibitors; 310,000 compounds, 3.5% hits;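 further: the enzyme is Sfp with the accession as filed and its product quenches rhodamine fluorescence; potency means the concentration at half of the fitted maximal effect; 0% = enzyme reaction without inhibitor and -100% = no enzyme wells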
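Step 1, compound plus 15 nM Sfp-PPTase, 15 min, room temperature. Step 2, add rhodamine-CoA (5 uM) and BHQ-2-YbbR (12.5 uM). Step 3, read 525/598 nm fluorescence at 0 and 30 min.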
G9a block: inhibitors of human histone lysine methyltransferase G9a; Q96KQ7; G9a H3K9 monomethylation, AlphaScreen, 2 h; Potency, µM (titrated, usually from 102 µM), without a hit: top-dose activity, negative = inhibition, actives largely listed as inhibitors; 350,000 compounds, 8.8% hits; further: potency means the concentration at half of the fitted maximal effect; nearly all actives have a fitted effect of over 75% in size
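Quantitative HTS format: methyltransferase activity on a biotin-tagged H3K9 peptide is measured by AlphaScreen, using a rabbit anti-monomethyl-H3K9 antibody with streptavidin donor and anti-IgG acceptor beads. Final levels are 20 nM enzyme, 500 nM peptide, 20 uM SAM; 2 h RT.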
CCT chaperon mod: changes cytosolic chaperonin activity; purified chaperonin ATPase assay, HTRF ADP detection, 30 min; activity change, % (test concentration not listed), hits read low; 360,000 compounds, 0.3% hits; AID 651819; in the data active means activity change below about -30%
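TRiC at 40 or 20 nM final (batch-dependent) in 30 mM Tris pH 7.4, 100 mM KCl, 5 mM MgCl2, 1 mM DTT, with compound at single 76 uM and 10 uM ATP, 30 min at 37 deg C. ADP detected by HTRF Transcreener, 665/615 ratio.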
VDR inh: inhibitors of human vitamin D receptor | AID 504847 | VDR-SRC2-3 peptide fluorescence polarization, 2 h | Potency, µM, for the others: max response, negative = inhibition, usual class: inhibitors | P11473 | 400,000 compounds, 0.93% hits; further: potency means the concentration at half of the fitted maximal effect
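Fluorescence polarization assay measuring small-molecule disruption of VDR binding to the coregulator peptide SRC2-3. Compounds were pin-transferred (23 nl) into the reagent mix and incubated 2 h at room temperature before reading.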
* marks the source's active call; other numbers are inactive results; ? = inconclusive; nt = no result shown; [ ] = dose if it differs, or a comment. Unless noted, the call rests on the fitted dose curve; in most records, active means well fitted curve in the direction sought with a large enough effect; inconclusive means small, poorly fitted or top-dose-only effect, or another doubt; inactive means no such curve, though single readings can be large; an effect the other way counts as inactive or inconclusive. Unless noted, on the % scale 0 is the no-effect control and ±100 the full control effect.

SMILES	Mm-Cpn inhibitor	PLK1 PBD block	Sfp PPTase inh	G9a block	CCT chaperon mod	VDR inh
Cc1cccc(S(=O)(=O)c2cn(Cc3ccc(F)cc3)c3cc(N4CCCCC4)c(F)cc3c2=O)c1	nt	nt	nt	10.3%[59 µM]	nt	7.9%
S=C(Nc1ccc(Oc2ccccc2)cc1)N1CCN(c2ccccn2)CC1	-0.1%	23.8µM*	?	?	-1.8	-11.6%
NC(=O)CC(NC(=O)Cc1ccc(Br)cc1)c1ccc(NCc2ccc(F)c(F)c2)c([N+](=O)[O-])c1 (configuration not stated)	-1.2%	0.4%	?	-26.0%[12.7 µM]	-2.3	-9.9%
CN1CCN(C(=S)Nc2ccc(S(N)(=O)=O)cc2)CC1	-1.6%	26.7µM*	22.4µM*	39.8µM*	0.1	-15.9%
CCOC(=O)[C@H](CCc1ccccc1)N[C@@H](C)C(=O)N1CCC[C@@H]1C(=O)O	-1.4%	1.0%	nt	20µM*	0.1	-2.1%
COc1ccc2oc(C)c(C(=O)c3ccccc3)c2c1	nt	-2.3%	nt	nt	2.2	17.3%
COc1ccc(NC(=O)CCC(=O)N/N=C/c2ccncc2)cc1	-0.9%	4.7%	8.4%	22.4µM*	0.5	-4.1%
COC(=O)c1cc2c(ccn2-c2ccc(F)cc2)n1Cc1ccc(OC)cc1	-6.9%	3.8%	-2.7%	-45.2%[59 µM]	-1.1	-2.3%
COCCN1C(=O)C(=O)/C(=C(/O)c2ccc(S(=O)(=O)N3CCOCC3)cc2)C1c1ccc(O)cc1 (configuration not stated)	1.0%	5.1%	?	70.8µM*	-1.8	2.5%
Cc1ccc(S(=O)(=O)C(CNC(=O)C(=O)NCCc2ccccc2)c2cccs2)cc1 (configuration not stated)	nt	nt	nt	15.9%[59 µM]	nt	4.2%
COC(=O)c1ccc(COc2ccccc2/C=C/C(=O)c2ccc(OCC(=O)O)cc2)cc1	-2.5%	-17.0%	?	50.1µM*	2.5	-8.3%
[O-]/[N+](=C\c1ccc(OC(F)F)cc1)c1ccccc1	-0.6%	-10.5%	-27.2%	50.1µM*	-0.3	?
Oc1ccc(Cl)c2cccnc12	nt	4.2%	27.8%	24.0%[59 µM]	0.0	?
O=S(=O)(c1ccc(Br)cc1)c1nc(-c2ccco2)oc1SCc1ccccc1F	nt	nt	nt	?	nt	9.2%
Cc1ccc(CN2CCSCC2)c(C)c1	3.1%	0.7%	?	4.47µM*	1.7	-10.5%
Cc1cc(C)cc(NC(=O)C(NS(=O)(=O)c2cccc3nsnc23)c2ccccc2)c1 (configuration not stated)	nt	nt	nt	-4.7%[59 µM]	nt	?
O=C(c1ccc(Cn2c(=S)[nH]c3ccc(N4CCOCC4)cc3c2=O)cc1)N1CCC(N2CCCCC2)CC1	0.2%	-8.1%	6.2%	39.8µM*	-0.9	-15.2%
C=CCOC(=O)/C=C/C(=O)NC(N)=O	3.2%	?	20µM*	8.91µM*	-0.9	?
CCN1CCN(CC(O)COC(c2ccccc2)c2ccccc2)CC1 (configuration not stated)	-0.8%	-0.2%	2.2%	7.5%	1.3	-18.0%
Cc1ccc(NC(=O)Cn2c(=O)n(Cc3ccc4c(c3)OCO4)c(=O)c3ccc(C(=O)NC4CCCCC4)cc32)cc1	nt	nt	nt	3.1%[59 µM]	nt	19.7%
C=CCn1c(SCC(=O)NNC(=S)Nc2ccccc2)nnc1-c1ccccc1	1.4%	1.4%	5.4%	-19.1%[59 µM]	-1.9	-3.9%
COc1cc2[nH]c(=S)n(Cc3ccco3)c(=O)c2cc1OC	0.2%	-6.5%	-29.2%	3.55µM*	-0.5	-13.0%
CCc1ccc2[nH]c(=O)c(C(c3nnnn3CCOC)N3CCN(c4ccc(F)cc4)CC3)cc2c1 (configuration not stated)	-0.2%	-11.0%	17.8µM*	?	-0.8	-7.8%
Cc1ccc(Cl)cc1Nc1nn2c(=O)c3ccc(C(=O)NCc4ccc(F)cc4)cc3nc2s1	nt	nt	nt	-6.1%[59 µM]	nt	1.4%
Cn1c(N)c(N=O)c(=O)n(C)c1=O	-0.3%	-0.3%	-19.0%	50.1µM*	-1.9	-13.5%
SMILES	Mm-Cpn inhibitor	PLK1 PBD block	Sfp PPTase inh	G9a block	CCT chaperon mod	VDR inh
COc1ccc(-c2nnc(SCC(=O)NNC(=O)Cc3ccccc3)n2C)cc1OC	1.9%	26.7µM*	-0.6%	12.3%[59 µM]	-0.2	39.8µM*
CN(Cc1ccco1)C(=O)CCc1nc2sc3c(c2c(=O)[nH]1)CCCC3	-1.9%	-26.1%	-16.3%	79.4µM*	0.2	?
COc1cc(/C=C2\SC(N)=NC2=O)cc(OC)c1	0.6%	13.4µM*	-0.1%	nt	-3.5	?
COc1cc(/C=N/n2c(COc3ccccc3)n[nH]c2=S)cc(OC)c1OC(C)=O	-0.3%	?	?	10µM*	1.0	-27.6%
NS(=O)(=O)c1ccc(NC(=O)CN2CCN(S(=O)(=O)c3ccc(F)cc3)CC2)cc1	-3.2%	4.74µM*	13.1%	17.8%	-1.1	?
CCOC(=O)c1c2c3c(c(Cl)ccc3[nH]c1=O)C(=O)c1ccccc1-2	0.3%	?	11.0%	?	-3.7	4.1%
CC(=O)C1=C(C)NC(SCC(=O)c2ccc(Cl)cc2)=C(C#N)C1c1ccco1 (configuration not stated)	-9.2%	-5.3%	50.1µM*	?	-1.3	18.6%
O=C(COc1cccnc1[N+](=O)[O-])N1CCN(C(=O)c2ccco2)CC1	1.2%	?	?	8.91µM*	-1.8	-18.5%
Cc1ccc(C(O)(COC(=O)C(C)C)COC(=O)C(C)C)c(O)c1	nt	-9.7%	79.4µM*	21.7%[12.7 µM]	0.8	-17.3%
CC(C)C(C=Cc1ccccc1)=NNS(=O)(=O)c1ccccc1	nt	-4.6%	nt	nt	-1.5	nt
Cc1ccccc1Nc1oc(-c2ccccc2)nc1-c1ccccc1F	nt	nt	-9.4%	nt	nt	1.6%
CCC(C(=O)NCCc1ccccc1)n1nc(C)c2sc3ccccc3c2c1=O (configuration not stated)	nt	nt	nt	-5.1%[59 µM]	nt	6.8%
N#C/C(=C\c1ccc(N2CCOCC2)c([N+](=O)[O-])c1)c1nc2ccccc2[nH]1	0.2%	-6.4%	-8.9%	0.6%[59 µM]	-2.8	0.5%
COc1ccc(CSc2nnc(N)s2)cc1F	0.2%	-21.7%	5.5%	44.7µM*	0.1	29.6%
COc1ccc(-n2c(=O)c3c(c4cc(OC)ccc4n3C)n(CC(=O)N3CCCC3)c2=O)cc1	nt	nt	nt	-38.1%[59 µM]	nt	13.3%
Cc1ccc(CN2C(=O)c3oc4ccc(C)cc4c(=O)c3C2c2ccc(O)cc2)cc1 (configuration not stated)	nt	nt	nt	?	nt	-0.2%
Cc1ccc(CNC(=O)CCS(=O)(=O)c2ccc3c(c2)CC(C)N3C(=O)C2CC2)cc1 (configuration not stated)	-0.1%	-4.3%	20.6%	11.8%	-0.4	-16.8%
C/C(=C\c1ccccc1)CN1CCC(C(=O)N2CCCC(C)C2)CC1 (configuration not stated)	-1.7%	-15.2%	-6.8%	12.6µM*	0.8	-12.5%
